Assay outcomes as filed in PubChem.
A3G deaminase: blocks human APOBEC3G single-stranded DNA deamination. hit rate 0.28% among 330,000. recombinant A3G, ssDNA deamination FAM/TAMRA fluorescence. inhibition, % at 20 µM. Q9HC16;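 active means inhibition of at least 40% at 20 µM, with no more than 30% in the related APOBEC3A deaminase screen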;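 further: plate controls were DMSO wells with A3G for no effect and wells lacking A3G enzyme for full effect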
Target sequence (Q9HC16 whole entry, looked up): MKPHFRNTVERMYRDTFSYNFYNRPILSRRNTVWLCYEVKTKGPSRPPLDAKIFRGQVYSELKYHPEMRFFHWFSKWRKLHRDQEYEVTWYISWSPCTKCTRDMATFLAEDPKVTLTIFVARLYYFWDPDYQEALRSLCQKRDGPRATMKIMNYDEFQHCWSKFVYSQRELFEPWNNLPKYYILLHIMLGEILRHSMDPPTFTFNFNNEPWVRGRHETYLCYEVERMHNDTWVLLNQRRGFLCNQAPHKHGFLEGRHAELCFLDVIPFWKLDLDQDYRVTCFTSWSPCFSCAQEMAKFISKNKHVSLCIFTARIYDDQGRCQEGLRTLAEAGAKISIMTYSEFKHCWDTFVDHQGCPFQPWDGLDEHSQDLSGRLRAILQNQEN
NadD inh: inhibitors of Staphylococcus aureus NadD | purified NadD enzyme, colorimetric absorbance read-out | inhibition, % at 20 µM | hit rate 0.78% among 360,000; in the data active means inhibition above about 26%
H9c2 protect: modulators protecting cardiomyocytes from myocardial damage. protection from H2O2 cell death, % at 20 µM. AID 588492. hit rate 0.63% among 360,000. H9c2 cardiomyocytes, H2O2 injury protection, ATPLite, 2 h;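 active means compounds giving at least 50% protection of heart cells from peroxide-induced death in the single-dose screen, raw or plate-pattern-corrected value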;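 further: 0% = DMSO wells with peroxide and 100% = DMSO wells without peroxide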
PfG6PD inh: PfG6PD (Plasmodium falciparum) enzyme inhibition; PfGluPho enzyme, NADPH resazurin-diaphorase fluorescence; inhibition, % at 20 µM; hit rate 0.78% among 350,000; AID 504690;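 active means inhibition reaching at least a set limit at 20 µM in the primary screen, cut at about 59% in these data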;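 further: 0% = DMSO wells with substrate and 100% = DMSO wells lacking glucose-6-phosphate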
H9c2 TAG inh: inhibitors of triacylglycerol accumulation | H9c2 cells, Nile Red lipid (TAG) fluorescence; cells loaded with 200 µM oleic acid | inhibition, % at 12.5 µM | hit rate 0.66% among 230,000 | AID 651582;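 active means pattern-corrected inhibition of lipid staining of at least 50% with the nuclear-stain viability signal not falling by more than 50%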;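 further: 0% = DMSO wells and 100% = triacsin C control wells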
A3A deaminase: inhibitors of human APOBEC3A DNA deaminase; P31941; recombinant A3A, FAM/TAMRA ssDNA deamination fluorescence; inhibition, % at 20 µM; hit rate 0.41% among 330,000;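 active means at least 40% inhibition at 20 µM here, with at most 30% in a related deaminase screen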;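 further: plate controls were A3A with DMSO for no effect and wells lacking A3A enzyme for full effect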
APOBEC3G confirm: confirmation of human APOBEC3G DNA deaminase inhibitors; shares compounds with A3G deaminase; recombinant A3G ssDNA deaminase, UDG/FAM-TAMRA fluorescence; inhibition, % at 20 µM; hit rate 72% among 890; AID 493152;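 active means inhibition reaching a set limit in any replicate at 20 µM, the limit being 80% of the first screen's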
UDG ctr A3G: E. coli UDG inhibition in APOBEC3G counter-screen | shares compounds with A3G deaminase | UDG counterscreen, FAM/TAMRA oligo fluorescence | AID 504715 | 710 tested, under 10 active | inhibition, % at 20 µM;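 active means compounds giving 40% or more inhibition at 20 µM in any one of the three replicates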;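 further: plate controls were DMSO wells with UDG and oligo for no effect and DMSO wells lacking both for full effect; inhibitors lower the FAM signal released by uracil excision and alkaline cleavage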
Target sequence (P12295 whole entry, looked up): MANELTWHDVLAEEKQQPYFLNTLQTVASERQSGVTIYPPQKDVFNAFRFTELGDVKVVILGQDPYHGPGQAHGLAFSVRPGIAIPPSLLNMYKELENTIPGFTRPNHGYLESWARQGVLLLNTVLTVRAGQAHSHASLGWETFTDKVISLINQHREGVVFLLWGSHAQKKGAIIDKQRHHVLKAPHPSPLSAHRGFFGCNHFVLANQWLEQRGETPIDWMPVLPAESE
The depositor's hits bear a star. Hits are enriched below; roughly 2.9% of the tested compounds scored in any of these assays.

`O=C(NCCCc1ccccc1)[C@@H]1Cc2ccccc2CN1` gave A3G deaminase 61.7*, NadD inh -2.1, H9c2 protect -3.0, PfG6PD inh -11.6, A3A deaminase -6.4, APOBEC3G confirm 20.0* and UDG ctr A3G 4.5.
Screening Cc1cc(OCC(=O)NCCN2CCOCC2)cc(C)c1Cl returned A3G deaminase 79.5*, NadD inh 0.1, H9c2 protect 1.5, PfG6PD inh -21.3, A3A deaminase -5.2, APOBEC3G confirm -11.9 and UDG ctr A3G -1.0.
Nn1c(Cc2cccc3ccccc23)n[nH]c1=S was read as A3G deaminase 47.3*, NadD inh 0.9, H9c2 protect 1.4, PfG6PD inh 36.6, H9c2 TAG inh -10.2, A3A deaminase -4.9, APOBEC3G confirm 82.2* and UDG ctr A3G -2.5.
For CCOc1ccc(C(=O)Nc2cccc(C(=O)O)c2)cc1Cl the results were A3G deaminase -1.8, NadD inh -1.5, H9c2 protect -15.0, PfG6PD inh -15.5 and A3A deaminase -1.9.
Screening Nn1c(Cc2ccc(Br)cc2)n[nH]c1=S returned A3G deaminase 50.6*, NadD inh -0.7, H9c2 protect -3.1, PfG6PD inh 57.7, H9c2 TAG inh -0.5, A3A deaminase -3.9, APOBEC3G confirm 80.4* and UDG ctr A3G -2.6.
`COc1ccc(C(CNC(=O)CNC(=O)c2cccc(F)c2)N2CCOCC2)cc1` (stereo not drawn) gave NadD inh 0.8, H9c2 protect 6.2, PfG6PD inh -14.0 and H9c2 TAG inh 0.2.
Screening C=C(C)C(=O)Nc1cccc(C2=NOC3(C2)C[C@@H](C(N)=O)N(C(=O)[C@H]2CCC(=O)N2)C3)c1 (stereo partly drawn) returned A3G deaminase 42.6*, NadD inh -8.9, H9c2 protect 4.9, PfG6PD inh 5.7, H9c2 TAG inh -1.8, A3A deaminase 4.1, APOBEC3G confirm 45.7* and UDG ctr A3G -4.6.
O=C(c1cccc(S(=O)(=O)NCc2ccccc2)c1)N1CCCC1 was read as A3G deaminase -1.4, NadD inh -3.5, H9c2 protect 1.6, PfG6PD inh 14.8, H9c2 TAG inh 10.4 and A3A deaminase 1.1.
For Cc1ccc(C(=O)OCC(=O)Nc2cccc(S(=O)(=O)N3CCCCC3)c2)o1 the results were A3G deaminase 11.9, NadD inh -1.8, H9c2 protect -9.8, PfG6PD inh -0.6, H9c2 TAG inh 2.4 and A3A deaminase 10.7.
`COC(=O)c1cccc(NC(=O)c2cc3ccccc3o2)c1` gave A3G deaminase -2.6, NadD inh -9.3, H9c2 protect -6.7, PfG6PD inh 35.0 and A3A deaminase -1.4.
Screening COc1ccc(Cc2n[nH]c(=S)n2N)cc1OC returned A3G deaminase 60.9*, NadD inh -2.7, H9c2 protect 5.1, PfG6PD inh 57.9, H9c2 TAG inh -12.9, A3A deaminase 0.6, APOBEC3G confirm 57.9* and UDG ctr A3G 0.2.
`Cc1ccc(Oc2ccc(/C=N/O)cn2)cc1` gave A3G deaminase 61.2*, NadD inh 5.3, H9c2 protect -10.6, PfG6PD inh -8.9, H9c2 TAG inh 5.7, A3A deaminase -4.8, APOBEC3G confirm -0.5 and UDG ctr A3G -3.7.
`C#CCN(C[C@H]1[C@H](OC(=O)NC2CC2)[C@H](OC(=O)NC2CC2)C[C@H]2C(=O)N(c3ccccc3)C(=O)[C@@H]12)S(=O)(=O)c1ccc(C)cc1` gave NadD inh -6.2, H9c2 protect 12.4, PfG6PD inh 0.1 and H9c2 TAG inh 9.8.
Screening C[C@H](O)[C@H](O)[C@H]1CNc2nc(N)[nH]c(=O)c2N1 returned A3G deaminase 40.8*, NadD inh 3.5, H9c2 protect -13.9, PfG6PD inh -5.9, H9c2 TAG inh -6.5, A3A deaminase 2.1 and APOBEC3G confirm 34.1*.
Screening Cc1ccc(-c2n[nH]c(=S)n2C)cc1Cl returned A3G deaminase 49.9*, NadD inh -1.1, H9c2 protect -10.1, PfG6PD inh 22.2, H9c2 TAG inh -10.4, A3A deaminase -14.1, APOBEC3G confirm 61.2* and UDG ctr A3G -2.6.
CCn1c(SCC(=O)Nc2ccc(OC)c(OC)c2)nnc1-c1ccco1 was read as A3G deaminase 43.2*, NadD inh -1.4, H9c2 protect -3.7, PfG6PD inh 6.9, H9c2 TAG inh -2.3, A3A deaminase -3.6, APOBEC3G confirm -4.9 and UDG ctr A3G -4.2.
`CCN(CC)S(=O)(=O)c1cccc(-c2n[nH]c(=S)n2C)c1` gave A3G deaminase 45.6*, NadD inh 0.8, H9c2 protect -7.5, PfG6PD inh 18.0, H9c2 TAG inh -1.2, A3A deaminase -2.9, APOBEC3G confirm 69.4* and UDG ctr A3G -0.4.
For C=CCn1c(-c2cccc(S(=O)(=O)N(CC)CC)c2)n[nH]c1=S the results were A3G deaminase 46.7*, NadD inh 4.7, H9c2 protect -4.0, PfG6PD inh 26.6, H9c2 TAG inh 4.8, A3A deaminase -3.1, APOBEC3G confirm 79.0* and UDG ctr A3G -1.0.
Screening CCCc1c(C(=O)NNc2cc(C(F)(F)F)ccc2Cl)cnn1-c1ccccc1 returned A3G deaminase -3.7, NadD inh -7.0, H9c2 protect -4.9, PfG6PD inh 10.9, H9c2 TAG inh -9.3 and A3A deaminase -3.1.
Cc1c(Cl)c([N+](=O)[O-])nn1CC(=O)NCC(C)C was read as A3G deaminase 48.0*, NadD inh -1.3, H9c2 protect -7.2, PfG6PD inh -13.6, A3A deaminase -1.0, APOBEC3G confirm -6.9 and UDG ctr A3G -0.6.
Cc1ccc(OC2CCN(C(=O)[C@H]3O[C@@H](n4cnc5c(N)ncnc54)[C@H](O)[C@@H]3O)CC2)cc1 was read as NadD inh -2.2 and H9c2 protect -0.8.
For Cc1ccc(-n2c(C)nnc2SCC(=O)NNC(=O)c2ccco2)cc1 the results were A3G deaminase -0.3, NadD inh -3.3, H9c2 protect 1.2, PfG6PD inh 1.6, H9c2 TAG inh 14.5 and A3A deaminase 3.7.
`Cc1ccc(S(=O)(=O)/N=C2\C=C(NS(=O)(=O)c3ccccc3)C(=O)c3ccccc32)cc1` gave NadD inh 13.3, H9c2 protect -14.6, PfG6PD inh 13.6 and H9c2 TAG inh 6.4.
`CC1(C(=O)Nc2cccc(OC(F)(F)F)c2)Cc2c(-c3ccc4c(c3)OCO4)ccnc2O1` (stereo not drawn) gave NadD inh 8.5, H9c2 protect -11.2 and H9c2 TAG inh 12.1.
`CCOc1ccc(/C=N/NC(=O)Cc2csc(Nc3cccc(C(F)(F)F)c3)n2)c(OCC)c1` gave A3G deaminase -2.0, NadD inh 8.7, H9c2 protect 2.3, PfG6PD inh 12.1 and A3A deaminase -1.0.
